Laboratory results: PubChem BioAssay (NCATS)
Inconclusive results are not listed. Some structures have more than one record in an assay (separate samples or runs), and their calls can disagree. Active and inactive are the calls of the source. The call rests on the fitted dose curve; in most records, active means well fitted curve in the direction sought with a large enough effect; inconclusive means small, poorly fitted or top-dose-only effect, or another doubt; inactive means no such curve, though single readings can be large; an effect the other way counts as inactive or inconclusive.

Assays:
JEG-3 = experiment: Primary qHTS to identify gynecologic anti-cancer compounds using libraries of approved drugs and bioactive compounds (AID 1345084); conditions: Gynecologic cancer cell panel viability, ATPlite luminescence, 48 h; series mostly up to 57.5 µM; further: nearly all actives have a fitted effect of over 55% in size
Summary of the method: (§1)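 In this quantitative HTS, cell killing is estimated from loss of ATP-dependent luciferase light. Cells see five compound concentrations over a 48 h exposure.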

OV90 = experiment: as above; conditions: Gynecologic cancer cell panel viability, ATPlite luminescence, 48 h; series mostly up to 57.5 µM
Summary of the method: as §1

PA-1 = experiment: as above; conditions: Gynecologic cancer cell panel viability, ATPlite luminescence, 48 h; series mostly up to 57.5 µM
Summary of the method: as §1

SKOV3 = experiment: as above; conditions: Gynecologic cancer cell panel viability, ATPlite luminescence, 48 h; series mostly up to 57.5 µM
Summary of the method: as §1

Tov-21-G = experiment: as above; conditions: Gynecologic cancer cell panel viability, ATPlite luminescence, 48 h; series mostly up to 57.5 µM
Summary of the method: as §1

Tov112D = experiment: as above; conditions: Gynecologic cancer cell panel viability, ATPlite luminescence, 48 h; series mostly up to 57.5 µM
Summary of the method: as §1

[1] = Drug repurposing screens with cells derived from glioblastoma tumor samples (AID 1345199); conditions: GBM patient neurospheres viability, ATP luminescence, 48 h; further: nearly all actives have a fitted effect of over 40% in size; further: potency means the concentration at half of the fitted maximal effect
Summary of the method: (§2)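 Four patient lines of CD133+ GBM neurospheres were screened at several concentrations; hits were retested in those lines plus three slower-growing GBM lines, using 48-hour treatment and ATP-based viability.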

astro = experiment: as above; conditions: viability, ATP luminescence, 48 h; series mostly up to 45.9 µM
Summary of the method: as §2

[2] = at 20 µM (top of the series), tumour line C
[3] = at 21.2 µM (top of the series), tumour line B
[4] = at 21.2 µM (top of the series), tumour line D
[5] = at 21.3 µM (top of the series), tumour line A
[6] = at 45.9 µM (top of the series), tumour line B
[7] = at 45.9 µM (top of the series), tumour line D
[8] = at 46 µM (top of the series), tumour line A
[9] = at 46.1 µM (top of the series), tumour line C
On the % scale 0 is the no-effect control and ±100 the full control effect.

CCO/C([O-])=N/c1c[n+](N2CCOCC2)no1
inactive: Potency (JEG-3) | Potency (OV90) | Potency (PA-1) | Potency (SKOV3) | Potency (Tov-21-G) | Potency (Tov112D) | activity, negative = cell killing [1, 2] -6.76% | activity, negative = cell killing [1, 3] -3.07% | activity, negative = cell killing [1, 4] -1.62% | activity, negative = cell killing [1, 5] -22.7% | Potency (astro)

CCN(Cc1ccncc1)C(=O)C(CO)c1ccccc1 (stereo unspecified)
inactive: Potency (JEG-3) | Potency (OV90) | Potency (PA-1) | Potency (SKOV3) | Potency (Tov-21-G) | Potency (Tov112D) | activity, negative = cell killing [1, 6] -2.8% | activity, negative = cell killing [1, 7] -5.82% | activity, negative = cell killing [1, 8] -16.9% | activity, negative = cell killing [1, 9] 1.27% | Potency (astro)

CC(=O)Oc1cc(C(C)C)c(OCCN(C)C)cc1C
inactive: Potency (JEG-3) | Potency (OV90) | Potency (PA-1) | Potency (SKOV3) | Potency (Tov-21-G) | Potency (Tov112D) | activity, negative = cell killing [1, 2] -2.72% | activity, negative = cell killing [1, 3] -4.22% | activity, negative = cell killing [1, 4] -2.65% | activity, negative = cell killing [1, 5] -22.5% | Potency (astro)

O=C(O)CN(CCOCCOCCN(CC(=O)O)CC(=O)O)CC(=O)O
inactive: activity change, negative = cytotoxicity (JEG-3) -5.11% [at 0.462 µM] | activity change, negative = cytotoxicity (OV90) 2.64% [at 0.462 µM] | activity change, negative = cytotoxicity (PA-1) -1.54% [at 0.462 µM] | activity change, negative = cytotoxicity (SKOV3) 17.7% [at 0.462 µM] | activity change, negative = cytotoxicity (Tov-21-G) 1.63% [at 0.462 µM] | activity change, negative = cytotoxicity (Tov112D) 6.01% [at 0.462 µM] | activity, negative = cell killing [1, 6] -21% | activity, negative = cell killing [1, 7] -7% | activity, negative = cell killing [1, 8] -22.8% | activity, negative = cell killing [1, 9] 4.28% | Potency (astro)

CCCOc1ccccc1-c1nc2n[nH]nc2c(=O)[nH]1
inactive: Potency (JEG-3) | Potency (OV90) | Potency (PA-1) | Potency (SKOV3) | Potency (Tov-21-G) | Potency (Tov112D) | activity, negative = cell killing [1, 6] -4.45% | activity, negative = cell killing [1, 7] -8.24% | activity, negative = cell killing [1, 8] -28% | activity, negative = cell killing [1, 9] -19% | Potency (astro)

CC(=O)OC(C)C[N+](C)(C)C (stereo unspecified)
inactive: Potency (JEG-3) | Potency (OV90) | Potency (PA-1) | Potency (SKOV3) | Potency (Tov-21-G) | Potency (Tov112D) | activity, negative = cell killing [1, 2] 12% | activity, negative = cell killing [1, 3] 6.44% | activity, negative = cell killing [1, 4] -7.66% | activity, negative = cell killing [1, 5] -14.4% | Potency (astro)

CCCN(CCC)C(=O)C(CCC(=O)O)NC(=O)c1ccccc1 (stereo unspecified)
inactive: Potency (JEG-3) | Potency (OV90) | Potency (PA-1) | Potency (SKOV3) | Potency (Tov-21-G) | Potency (Tov112D) | activity, negative = cell killing [1, 6] 1.78% | activity, negative = cell killing [1, 7] -1.59% | activity, negative = cell killing [1, 8] -28.4% | activity, negative = cell killing [1, 9] -13.4% | Potency (astro)

Cc1cc(C)c(/C=C2\C(=O)Nc3ccccc32)[nH]1
inactive: Potency (JEG-3) | Potency (OV90) | Potency (PA-1) | Potency (SKOV3) | Potency (Tov-21-G) | Potency (Tov112D) | activity, negative = cell killing [1, 6] -6.6%
active: Potency ([1]; tumour line A) 31.6 µM

Cc1scc2c1N(C(=O)CN1CCN(C)CC1)c1ccccc1NC2=O
inactive: Potency (JEG-3) | Potency (OV90) | Potency (PA-1) | Potency (SKOV3) | Potency (Tov-21-G) | Potency (Tov112D) | activity, negative = cell killing [1, 6] -11.6% | activity, negative = cell killing [1, 7] 2.13% | activity, negative = cell killing [1, 8] -22.7% | activity, negative = cell killing [1, 9] -12.1% | Potency (astro)

NC/C=C/C(=O)O
inactive: Potency (JEG-3) | Potency (OV90) | Potency (PA-1) | Potency (SKOV3) | Potency (Tov-21-G) | Potency (Tov112D) | activity, negative = cell killing [1, 6] -2.84% | activity, negative = cell killing [1, 7] -13.4% | activity, negative = cell killing [1, 8] -7.07% | activity, negative = cell killing [1, 9] -22.1% | Potency (astro)

CCN(CC)CCNC(=O)c1ccc(NC(C)=O)cc1
inactive: Potency (JEG-3) | Potency (OV90) | Potency (PA-1) | Potency (SKOV3) | Potency (Tov-21-G) | Potency (Tov112D) | activity, negative = cell killing [1, 6] -5.4% | activity, negative = cell killing [1, 7] 7.82% | activity, negative = cell killing [1, 8] 7.67% | activity, negative = cell killing [1, 9] -13.9% | Potency (astro)

CCCCOCCOCCOCc1cc2c(cc1CCC)OCO2
active: Potency ([1]; tumour line A) 31.6 µM
inactive: Potency (JEG-3) | Potency (OV90) | Potency (PA-1) | Potency (SKOV3) | Potency (Tov-21-G) | Potency (Tov112D) | activity, negative = cell killing [1, 6] -4.83% | activity, negative = cell killing [1, 7] 11.7% | activity, negative = cell killing [1, 9] -0.263% | activity, negative = cell killing ([1]; at 91.6 µM (top of the series), tumour line B) -11.5% | activity, negative = cell killing ([1]; at 91.6 µM (top of the series), tumour line D) -27.9% | activity, negative = cell killing ([1]; at 99.2 µM (top of the series), tumour line C) 13.4% | Potency (astro)

NS(=O)(=O)c1cc2c(cc1Cl)NC(C1CC3C=CC1C3)NS2(=O)=O (stereo unspecified)
inactive: Potency (JEG-3) | Potency (OV90) | Potency (PA-1) | Potency (SKOV3) | Potency (Tov-21-G) | Potency (Tov112D) | activity, negative = cell killing [1, 6] 0.786% | activity, negative = cell killing [1, 7] 7.03% | activity, negative = cell killing [1, 8] -11.5% | activity, negative = cell killing [1, 9] -5.22% | Potency (astro)

CCOC(=O)C1=C(C)NC(C)=C(C(=O)OC)C1c1cccc([N+](=O)[O-])c1 (stereo unspecified)
inactive: Potency (JEG-3) | Potency (OV90) | Potency (PA-1) | Potency (SKOV3) | Potency (Tov-21-G) | Potency (Tov112D) | activity, negative = cell killing [1, 6] 3.31% | activity, negative = cell killing [1, 7] -28.4% | activity, negative = cell killing [1, 9] -23.9% | Potency (astro)
active: Potency ([1]; tumour line A) 11.2 µM

CC(=O)OCC1=C(C(=O)O)N2C(=O)[C@@H](NC(=O)Cc3cccs3)[C@H]2SC1
inactive: Potency (JEG-3) | Potency (OV90) | Potency (PA-1) | Potency (SKOV3) | Potency (Tov-21-G) | Potency (Tov112D) | activity, negative = cell killing [1, 6] 5.86% | activity, negative = cell killing [1, 7] -7.52% | activity, negative = cell killing [1, 8] -19.9% | activity, negative = cell killing [1, 9] -19.9% | Potency (astro)

CN(C)C(=O)Oc1ccc[n+](C)c1
inactive: Potency (JEG-3) | Potency (OV90) | Potency (PA-1) | Potency (SKOV3) | Potency (Tov-21-G) | Potency (Tov112D) | activity, negative = cell killing [1, 6] 5.33% | activity, negative = cell killing [1, 7] -8.24% | activity, negative = cell killing [1, 8] -28.3% | activity, negative = cell killing [1, 9] -15.6% | Potency (astro)

COCCOC(=O)C1=C(C)NC(C)=C(C(=O)OC(C)C)C1c1cccc([N+](=O)[O-])c1 (stereo unspecified)
inactive: Potency (JEG-3) | Potency (OV90) | Potency (PA-1) | Potency (SKOV3) | Potency (Tov-21-G) | Potency (Tov112D) | activity, negative = cell killing [1, 6] -4.05% | activity, negative = cell killing [1, 9] -1.16% | Potency (astro)
active: Potency ([1]; tumour line A) 14.1 µM
